Compound activity: PubChem, National Center for Advancing Translational Sciences (NCATS)
A selection: hits, their analogues and other compounds. The true share with any hit is near 4.6%.
TRHR PAM: allosterically enhances the human TRH receptor. 360,000 compounds, 0.66% hits. enhancement, % at 2 µM. TRHR cells, fluo-8 calcium fluorescence, EC20 TRH enhancement; in the data active means enhancement above about 30%
Target sequence (P34981 whole entry, looked up): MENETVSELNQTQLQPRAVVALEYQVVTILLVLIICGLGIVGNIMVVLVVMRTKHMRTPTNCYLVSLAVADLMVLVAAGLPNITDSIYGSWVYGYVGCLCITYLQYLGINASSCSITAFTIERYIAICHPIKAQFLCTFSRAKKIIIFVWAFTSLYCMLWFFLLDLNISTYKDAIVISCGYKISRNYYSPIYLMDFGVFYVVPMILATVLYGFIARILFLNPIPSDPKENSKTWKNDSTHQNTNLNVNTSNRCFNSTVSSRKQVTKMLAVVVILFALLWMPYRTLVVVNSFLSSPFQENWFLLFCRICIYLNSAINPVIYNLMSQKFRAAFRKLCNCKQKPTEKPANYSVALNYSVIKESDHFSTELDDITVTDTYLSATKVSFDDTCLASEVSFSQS
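TRHR-expressing cells loaded with fluo-8 calcium dye were read kinetically (ex 480/em 530) during compound addition, then stimulated with an EC20 of TRH (10 nM final). Enhancement of the Gq-mediated intracellular calcium response was scored.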
TRHR ag: activates the human TRH receptor. 360,000 compounds, 0.18% hits. activation, % at 2 µM. AID 493084. TRHR cells, calcium flux fluo-8, FDSS agonist mode
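Fluo-8-loaded TRHR cells; 10 s baseline, compound added, kinetic Ca2+ fluorescence read 1/s, agonist mode.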
D1 antagonist: antagonists of human D1 dopamine receptor | P21728 | HEK293 TREx D1 cells, calcium flux, dopamine EC80; hits give low values | activity change, negative = inhibition, % at 10 µM | 360,000 compounds, 3.2% hits; in the data active means activity change below about -30%
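Compound effects on dopamine-evoked calcium signalling were measured in tetracycline-induced HEK293 Trex D1 cells. Dopamine at EC80 followed a 180 s compound pre-read, and fluorescence was tracked kinetically for 180 s more.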
D1 PAM: potentiators of human D1 dopamine receptor; P21728; HEK293 TREx D1 cells, calcium flux, dopamine EC20 potentiation; potentiation, % at 10 µM; 360,000 compounds, 0.036% hits; in the data active means potentiation above about 30%
D1 agonist: activates the human D1 dopamine receptor. P21728. HEK293 T-REx D1 cells, calcium flux, agonist mode. activation, % at 2 µM. 360,000 compounds, 1% hits
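Tetracycline-induced HEK293 TREx D1 cells, force-coupled to calcium signalling, were dye-loaded with a no-wash calcium kit. Compound was pin-added after a 10 s baseline. Fluorescence was read kinetically at 1 cycle/s for 180 s, with calcium rises flagged as agonism.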
Of the large screens only hits and unclear results are named; the others gave an inactive call. Unless noted, no stated cut-off is given here; in the data, active means activation above about 30%; inactive means the rest.

COc1ccc(CC(=O)NC2CC(=O)N(c3ccc4c(c3)OCCO4)C2)cc1 (configuration not stated)	none (no result: D1 antagonist)
O=C(CSc1cccc[n+]1[O-])CSc1cccc[n+]1[O-]	none
Cc1ccccc1N/C(=N/S(=O)(=O)c1cc(F)ccc1F)c1ccccc1	D1 antagonist -31
CCOC(=O)c1cnc2c(C)c(Cl)ccc2c1Nc1ccc(S(=O)(=O)Nc2ncccn2)cc1	D1 antagonist -39
COc1cc(NC(=O)COc2ccc(Cl)cc2)ccc1-c1cc2ccccc2oc1=O	D1 antagonist -41.2
CC(C)C(=O)NC(c1ccc([N+](=O)[O-])cc1)c1c(O)ccc2ccccc12 (configuration not stated)	D1 antagonist -31.9
COC(=O)c1cc(NC(=O)Nc2cccc(Cl)c2)ccc1Cl	D1 antagonist -41
COc1ccc(OCC(=O)Nc2ccc(N3CCOCC3)cc2)cc1	none
CCOC(=O)c1c(-c2ccccc2)csc1NC(=O)/C(C#N)=C/c1ccc(O)c(OC)c1	D1 agonist 88.8
CCCCOC(=O)c1ccc(NC(=O)C2(c3cccs3)CCOCC2)cc1	none (no result: D1 antagonist)
Cc1ccc(N2CCN(C(=O)CCc3c(C)nc4ncnn4c3C)CC2)c(C)c1	none
Cc1cc(C)c(C(=O)C(C)OC(=O)C2=COCCO2)cc1C (configuration not stated)	none
COCCCNC(=O)c1sc2nc(C)c(C(=O)Nc3ccc(C)cc3C)c(-c3ccccc3Cl)c2c1N	D1 antagonist -32.0
COc1ccccc1Oc1ccc2c(c1)C(=O)N(c1cccc(O)c1)C2=O	none
CN(C)CCCNc1cc(C(C)(C)C)nc2c(-c3ccccc3)cnn12	D1 agonist 58
CCOC(=O)Cc1csc(NC(=O)c2sc3nc4c(C)cc(C)cc4cc3c2N)n1	TRHR ag 38, D1 agonist 85
Cc1cc(C)c2cc3c(N)c(C(=O)N4CCc5ccccc5C4)sc3nc2c1	none
Cc1ccc(S(=O)(=O)NCCc2c[nH]c3ccccc23)cc1	none
COc1cccc(-c2nnc(NC(=O)c3ccc(Cl)s3)o2)c1	D1 antagonist -35.6, D1 agonist 73.0
COc1ccc(C)cc1NC(=O)C1CCN(S(=O)(=O)c2cc(Br)cc3c2N(C(C)=O)CC3)CC1	none
COC(=O)c1ccc(NC(=O)CCNS(=O)(=O)c2cccc3nsnc23)cc1	none
CC1CCc2nc(NC(=O)C3CCCO3)sc2C1 (configuration not stated)	none
Cc1ccc2c(COC(=O)CNC(=O)c3ccccc3)cc(=O)oc2c1	D1 antagonist -50.2
O=C(Nc1ccccc1)N1CCC(c2ccccc2)C1 (configuration not stated)	none
COc1c(Cl)cc(C(=O)Nc2ccccc2-c2ccccc2)cc1Cl	D1 antagonist -31.4
CN(C)S(=O)(=O)N(CC(=O)Nc1ccc(Br)cc1F)c1ccccc1	none
Cc1ccc(S(=O)(=O)N2CCCCC2)cc1	none
CCOC(=O)c1cccc(NC(=O)CC2C(=O)N(c3ccc(OC)cc3)C(=O)N2C2CCCC2)c1 (configuration not stated)	D1 antagonist -35
CCOC(=O)c1c(C)[nH]c(CCC(=O)Nc2ccc(C)c(F)c2)c1C	none
Cc1cccc(C(=O)NNC(=O)c2c(-c3ccccc3Cl)noc2C)c1O	TRHR PAM 31
COc1ccc(C)cc1NC(=O)CCN1CCN(c2ccccc2F)CC1	D1 antagonist -45
S=C(NCCc1c[nH]c2ccccc12)NC1CCCC1	D1 antagonist -39
Nc1nonc1-n1nnc(C(=O)N/N=C/c2ccccc2)c1CSc1ccc(Cl)cc1	D1 antagonist -46
O=C(N/N=C/C1CC=CCC1)c1ccc(Cl)cc1O (configuration not stated)	D1 antagonist -36.6
CCN(CC)c1nc(C)c(C(=S)Nc2cc([N+](=O)[O-])ccc2Cl)s1	D1 agonist 39
Cc1cccc(C)c1NC(=O)c1ccc2c(c1)N(Cc1cccc(Cl)c1)C(=O)c1ccccc1S2=O (configuration not stated)	TRHR PAM 33.0
Cc1ccc(-c2c(C(=O)N/N=C/c3ccoc3)nnn2-c2nonc2N)cc1	D1 agonist 44
Cc1ccc(NC(=O)CCn2c(=O)[nH]c3ccsc3c2=O)cc1C	none
O=C(c1ccc([N+](=O)[O-])o1)N1CCN(c2nc3c(F)cc(F)cc3s2)CC1	D1 antagonist -31
CCC(=O)NC(/C=C/c1ccccc1)c1cc([N+](=O)[O-])c2cccnc2c1O (configuration not stated)	TRHR PAM 32
COc1ccc(C(=O)NC2CCN(Cc3ccccc3)C2)cc1S(=O)(=O)N1CCOCC1 (configuration not stated)	none
Cc1ccc(-n2ncc3c(NCCc4ccc(S(N)(=O)=O)cc4)ncnc32)cc1	D1 antagonist -48.1
CCOc1ccc(C(=O)Nc2nnc(S(=O)(=O)N(CC)c3ccccc3C)s2)cc1	none
CCc1nn(CC(=O)N2CCN(c3cccc(C)c3)C(C)C2)c(=O)c2cc3sccc3n12 (configuration not stated)	none
O=C(NN1CCOCC1)c1cccc(Cl)c1	none
Fc1cccc(NC(=S)N2CCc3ccccc32)c1	none
COc1cc(OC)c(NC(=O)C2=C(C)C(=O)OC23CCCCC3)cc1Cl	none
O=C(N1CCc2ccc(S(=O)(=O)N3CCN(S(=O)(=O)c4ccc5c(c4)OCCO5)CC3)cc2C1)C(F)(F)F	none
O=C(NCc1nnc(-c2nc3ccccc3[nH]2)o1)C1CCCCC1	none
O=C(COC(=O)c1ccc(O)cc1O)c1ccc2c(c1)OCO2	none
O=C(C[n+]1cc(-c2ccc(F)cc2)n2c1CCC2)Nc1nc(-c2ccc(F)cc2)cs1	D1 antagonist -31
CS(=O)(=O)N(CC(=O)N/N=C/c1cc([N+](=O)[O-])ccc1Cl)c1ccccc1	none
Cc1ccc(S(=O)(=O)N(CC(=O)Nc2c(C)cccc2C)c2cccc(Cl)c2)cc1	D1 antagonist -85
CCN(Cc1nc(-c2ccc(OC)cc2)oc1C)S(=O)(=O)c1ccc(Cl)cc1	none
O=C(Nc1ccc(OC(F)(F)F)cc1)N1CCN(c2ccnc3cc(Cl)ccc23)CC1	D1 antagonist -41
O=c1oc2c(O)cccc2cc1-c1nc2ccccc2[nH]1	TRHR PAM 48, TRHR ag 199, D1 agonist 408
COc1ccc(C2CC(=O)c3cnc4c(-c5ccccc5)c(C)nn4c3C2)cc1OC (configuration not stated)	none
O=C1c2ccccc2-c2onc3c(Br)cc(NC4CCCCC4)c1c23	D1 agonist 39
